Measured values: PubChem BioAssay (NCATS)
Several values for one entry are separate records, joined by “and”; a condition that tells them apart may be missing. Equal values may be shown once. Records with an inconclusive call do not appear. Activity calls are given as the source filed them. Unless noted, the call rests on the fitted dose curve; in most records, active means well fitted curve in the direction sought with a large enough effect; inconclusive means small, poorly fitted or top-dose-only effect, or another doubt; inactive means no such curve, though single readings can be large; an effect the other way counts as inactive or inconclusive.

Key:
[1] = Cell Viability - SK-N-SH (AID 435; calls by dose curve;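 further: potency means the concentration at half of the fitted maximal effect; compound exposure lasted 40 h at 37 °C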); details: SK-N-SH neuroblastoma cell viability qHTS
Procedure, shortened: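 SK-N-SH human neuroblastoma cells (1500/well) were exposed to compounds in complete medium for 40 h at 37 °C, and intracellular ATP was then measured by CellTiter-Glo luminescence. AC50 was taken from Hill fits, normalized to DMSO and 100 uM tamoxifen.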

[2] = Cell Viability - Mesenchymal (AID 546); details: mesenchymal cells viability, qHTS; series mostly up to 91.7 µM;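 further: cells exposed to compound for 40 hours before reading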
Procedure, shortened: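 Human renal mesenchymal cells (glomerulus-derived), 1000 cells/well, 5 hr 37 °C pre-incubation; compound 40 hr, 37 °C; CellTiter-Glo, 20 min RT; luminescence; AC50 via Hill equation.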

[3] = Cellular Toxicity (caspase-3) N2a (AID 665); details: N2a cells, luminescence, normalized: DMSO 0%, 10 µM staurosporine 100%; at 92.2 µM (top of the series);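 further: compound exposure lasted 16 h at 37 °C before readout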
Procedure, shortened: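 Luminescent Caspase-Glo 3/7 readout in N2a mouse neuroblastoma cells after 16 h compound exposure at 37 °C. Signal scaled to DMSO (basal) and 10 uM staurosporine (100%). Concentration-response fitted with Hill equation for AC50.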

[4] = MultiTox-Fluor Cytotoxicity Assay - LYMP1-002 - Live Cells (AID 955); details: LYMP1-002 lymphoblastoid live-cell protease fluorescence viability; series mostly up to 46.1 µM;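 further: cells exposed to compound for 16 hours; on the % scale 0 is the no-effect control and ±100 the full control effect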
Procedure, shortened: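 LYMP1-002 lymphoblastoid cells; 2500 cells/well; 16 hr compound exposure, 37 C; MultiTox-Fluor reagent 60 min RT; live-cell fluorescence Ex/Em=405/510; qHTS concentration-response, Hill-equation AC50; tetraoctylammonium bromide positive control.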

[5] = Cell Viability - LYMP2-010 (AID 981); details: LYMP2-010 lymphoblastoid cell viability, qHTS; series mostly up to 92.2 µM;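 further: cells exposed to compound for 24 hours at 37 °C; on the % scale 0 is the no-effect control and ±100 the full control effect; nearly all actives have a fitted effect of over 55% in size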
Procedure, shortened: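 qHTS cytotoxicity, 1536-well: 2500 cells/well, 5 hr settle, 24 hr compound at 37 C, CellTiter-Glo 30 min RT, luminescence read. Decrease in ATP = toxicity; AC50 via standard Hill equation. Positive control tetraoctylammonium bromide.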

[6] = Cell Viability - LYMP2-018 (AID 985); details: LYMP2-018 lymphoblastoid cells, viability (qHTS); series mostly up to 92.2 µM;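 further: plate controls were DMSO only for no effect and tetraoctylammonium bromide at 92 µM for full effect; nearly all actives have a fitted effect of over 50% in size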
Procedure, shortened: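 2500 cells/well; 5 hr 37 C; cmpd 24 hr 37 C, complete medium; CellTiter-Glo 30 min RT; luminescence. Tetraoctylammonium bromide positive control. AC50 via Hill fit.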

[7] = molecular target: Estrogen receptor (Homo sapiens) (UniProt P03372); assay: qHTS assay for small molecule agonists of estrogen receptor alpha signaling (AID 588514; calls by dose curve;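 further: 0% = vehicle only and 100% = reference agonist; nearly all actives have a fitted effect of over 70% in size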); details: ER-alpha-UAS-bla HEK293, beta-lactamase ratio, 18 h; series mostly up to 76.8 µM
Procedure, shortened: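 Read-out: CCF4 fluorescence from a beta-lactamase reporter in ER-alpha-UAS-bla HEK 293 cells after 18 hrs of compound exposure at 37 C. Normalized to 20 nM 17-beta-estradiol (100%) and DMSO (0%).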

[8] = molecular target: Peroxisome proliferator-activated receptor gamma (Homo sapiens) (UniProt P37231); assay: qHTS assay for small molecule agonists of peroxisome proliferator-activated receptor gamma signaling (AID 588536; active means well fitted curve in the direction sought with a large enough effect in the signal ratio, with a control signal flat, not every such curve was filed as active; the % refers to the signal ratio;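 further: 0% = DMSO basal wells and 100% = rosiglitazone at 2 µM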); details: HEK293 PPARg-UAS-bla, beta-lactamase ratio, 16 h, percent of rosiglitazone response, DMSO as zero; series mostly up to 76.7 µM
Procedure, shortened: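 Cells were plated and held 6–6.5 h at 37 C, then compounds were added as a titration series. After a further 16 h, CCF4 dye was loaded for 2 h at room temperature and emission at 460/530 nm recorded.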

[9] = molecular target: Peroxisome proliferator-activated receptor gamma (Homo sapiens) (UniProt P37231); assay: qHTS assay for small molecule antagonists of peroxisome proliferator-activated receptor gamma signaling (AID 588537; active means well fitted inhibition curve with a large enough effect in the signal ratio, with a control signal flat, not every such curve was filed as active; the % refers to the signal ratio;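 further: reporter cells co-stimulated with 50 nM rosiglitazone agonist during compound treatment; % of control where 0% means no effect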); details: HEK293 PPARg-UAS-bla, beta-lactamase ratio, antagonist mode; series mostly up to 76.8 µM
Procedure, shortened: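 Read-out: CCF4 fluorescence (ex 405, em 460/530 nm) after 2 h at RT. Cells were HEK293 carrying a UAS-bla reporter and treated 16 h at 37 C with compound plus rosiglitazone (50 nM final). Normalized to rosiglitazone and DMSO.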

[10] = molecular target: Retinoic acid receptor RXR-alpha (Homo sapiens) (UniProt P19793); assay: qHTS assay for small molecule agonists of retinoid X receptor alpha signaling (AID 588544; calls by dose curve;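 further: 0% = DMSO basal wells and 100% = reference agonist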); details: HEK293T RXRa-UAS-bla, beta-lactamase reporter, 18 h; series mostly up to 76.7 µM
[11] = qHTS assay for small molecule agonists of the antioxidant response element (ARE) signaling pathway (AID 651741; active means well fitted activation curve with a large enough effect in the signal ratio; the % refers to the signal ratio; further: % of control where 0% means no effect); details: HepG2 ARE-bla reporter, beta-lactamase FRET ratio, 16 h; series mostly up to 96 µM
Procedure, shortened: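 HepG2 ARE-bla reporter cells, 2,000/well; 5 h settle at 37 C/5% CO2; compound pin transfer (23 nL, DMSO); 16 h at 37 C; LiveBLAzer B/G FRET substrate, 2 h RT; fluorescence intensity read.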

[12] = Cell Viability - LYMP2-007 (AID 979); details: LYMP2-007 lymphoblastoid cell viability; series mostly up to 92.2 µM;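 further: cells exposed to compound for 24 h before reading; 0% = DMSO only and the negative end = 92 µM tetraoctylammonium bromide; nearly all actives have a fitted effect of over 60% in size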
Procedure, shortened: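 qHTS cytotoxicity: 2500 cells/well, 5 hr 37 C settle, compound 24 hr 37 C, CellTiter-Glo 30 min RT, luminescence. Decrease in ATP = toxicity. AC50 by standard Hill equation; tetraoctylammonium bromide positive control.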

[13] = qHTS assay for environmental chemicals that activate the Aryl hydrocarbon Receptor (AhR) signaling pathway (AID 651777); details: 1A2-DRE human hepatoma cells, luciferase, 24 h; activation: stronger effect = higher value; further: % of control where 0% means no effect; nearly all actives have a fitted effect of over 15% in size
Procedure, shortened: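 1A2-DRE human hepatoma reporter line; 1,200 cells/well; cmpd or DMSO 24 h, 37 C/5% CO2; One-Glo 30 min RT; luciferase lum.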

[14] = Cellular Toxicity (caspase-3) Mesangial (AID 660); details: mesangial cells, normalized: DMSO 0%, 100 µM tamoxifen 100%; series mostly up to 91.7 µM;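 further: combined caspase 3 and 7 activity read by Caspase-Glo luminescence; cells exposed to compound for 16 h before the caspase read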
Procedure, shortened: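 Luminescent Caspase-Glo 3/7 readout (aminoluciferin substrate cleavage, 20 min RT) after 16 h compound exposure at 37 °C of normal human mesangial cells. Signal increase normalized between DMSO basal and 100 uM tamoxifen; Hill-equation AC50.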

[15] = qHTS assay for small molecule activators of the p53 signaling pathway (AID 651743; active means well fitted activation curve with a large enough effect in the signal ratio, not every such curve was filed as active; the % refers to the signal ratio; further: % of control where 0% means no effect); details: HCT-116 p53RE-bla, beta-lactamase FRET ratio, 16 h; activation: stronger effect = higher value
Procedure, shortened: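 Reporter: beta-lactamase driven by p53 response elements, stably integrated in HCT-116 cells. Cells seeded at 4,000/well, 5 h preincubation, compound (DMSO) 16 h at 37 C; B/G FRET substrate 2 h RT; fluorescence intensity read.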

[16] = Cell Viability - LYMP2-013 (AID 970); details: LYMP2-013 lymphoblastoid cells viability; series mostly up to 92.2 µM;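 further: 0% = DMSO only and full inhibition = tetraoctylammonium bromide control; nearly all actives have a fitted effect of over 55% in size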
Procedure, shortened: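 CellTiter-Glo luminescence (cellular ATP) read after 30 min at RT. Cells: human lymphoblastoid line, 2500/well, 24 hr compound exposure at 37 C. Tetraoctylammonium bromide positive control; AC50 via standard Hill fit of qHTS titrations.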

[17] = Cell Viability - LYMP1-002 - Assay at 24 hr (AID 993); details: LYMP1-002 lymphoblastoid cells viability; series mostly up to 92.2 µM; further: on the % scale 0 is the no-effect control and ±100 the full control effect
Procedure, shortened: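 CellTiter-Glo luminescence (intracellular ATP) after 24 h compound exposure, 37 C, in LYMP1-002 human lymphoblastoid cells; decreased ATP taken as cytotoxicity. AC50 from standard Hill fit of concentration-response curves.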

[18] = qHTS assay for small molecule disruptors of the mitochondrial membrane potential - 1 hr assay (AID 651754; calls by dose curve; further: on the % scale 0 is the no-effect control and ±100 the full control effect; nearly all actives have a fitted effect of over 35% in size); details: series mostly up to 92.2 µM
Procedure, shortened: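 Read-out: dye fluorescence at 490 nm ex/535 nm em (monomers) and 540 nm ex/590 nm em (aggregates) in HepG2 cells. Compound exposure 1 hr at 37C, followed by 30 min dye loading.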

[19] = MultiTox-Fluor Cytotoxicity Assay - LYMP1-001 - Live Cells (AID 947); details: LYMP1-001 lymphoblastoid cells, live-cell protease fluorescence viability; series mostly up to 92.2 µM;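 further: 0% = DMSO only and full inhibition = tetraoctylammonium bromide control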
[20] = molecular target: Nuclear receptor ROR-gamma (Homo sapiens) (UniProt P51449); assay: qHTS assay for small molecule antagonists of the retinoid-related orphan receptor gamma (ROR-gamma) signaling pathway (AID 651802); details: ROR-gamma antagonist cell reporter assay; series mostly up to 92.2 µM;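 further: CHO cells with doxycycline-induced ROR-gamma expression; luciferase reporter luminescence driven by ROR response element; on the % scale 0 is the no-effect control and ±100 the full control effect; nearly all actives have a fitted effect of over 60% in size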
Procedure, shortened: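 Luciferase read-out: ONE-Glo luminescence after 30 min at room temperature, following 16hr doxycycline induction at 37C, 5% CO2 of CHO cells with TET-inducible ROR and RORE-LUC reporter; decreased luminescence = reduced reporter activity.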

Estrogen receptor (Homo sapiens), sequence (P03372 whole entry, looked up): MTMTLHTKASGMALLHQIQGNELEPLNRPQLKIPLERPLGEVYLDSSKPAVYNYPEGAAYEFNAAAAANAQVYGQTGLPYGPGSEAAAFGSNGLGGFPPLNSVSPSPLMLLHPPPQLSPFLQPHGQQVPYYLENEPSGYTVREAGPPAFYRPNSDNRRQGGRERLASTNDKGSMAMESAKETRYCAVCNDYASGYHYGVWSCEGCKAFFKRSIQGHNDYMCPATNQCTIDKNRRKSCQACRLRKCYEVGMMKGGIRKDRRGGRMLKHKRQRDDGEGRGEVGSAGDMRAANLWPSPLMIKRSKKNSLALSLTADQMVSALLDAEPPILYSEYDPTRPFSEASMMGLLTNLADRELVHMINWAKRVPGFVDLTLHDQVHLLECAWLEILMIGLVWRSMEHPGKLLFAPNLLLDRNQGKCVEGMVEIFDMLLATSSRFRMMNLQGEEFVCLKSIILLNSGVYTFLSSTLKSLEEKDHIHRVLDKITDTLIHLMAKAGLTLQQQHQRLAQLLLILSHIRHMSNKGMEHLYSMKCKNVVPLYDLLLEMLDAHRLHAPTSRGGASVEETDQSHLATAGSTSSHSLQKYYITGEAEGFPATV
Peroxisome proliferator-activated receptor gamma (Homo sapiens), sequence (P37231 whole entry, looked up): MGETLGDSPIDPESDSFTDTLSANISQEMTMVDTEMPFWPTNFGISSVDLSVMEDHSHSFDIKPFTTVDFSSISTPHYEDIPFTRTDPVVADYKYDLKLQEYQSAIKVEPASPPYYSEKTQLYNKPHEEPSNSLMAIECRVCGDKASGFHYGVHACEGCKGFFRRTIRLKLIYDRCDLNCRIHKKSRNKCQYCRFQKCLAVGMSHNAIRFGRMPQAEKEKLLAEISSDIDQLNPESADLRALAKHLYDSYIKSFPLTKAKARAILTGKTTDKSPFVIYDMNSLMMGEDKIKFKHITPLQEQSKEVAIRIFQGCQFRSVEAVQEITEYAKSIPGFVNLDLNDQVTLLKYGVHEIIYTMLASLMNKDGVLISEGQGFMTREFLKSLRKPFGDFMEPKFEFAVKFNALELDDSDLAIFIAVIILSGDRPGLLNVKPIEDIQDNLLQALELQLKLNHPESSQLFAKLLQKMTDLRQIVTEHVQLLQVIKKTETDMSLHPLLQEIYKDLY
Retinoic acid receptor RXR-alpha (Homo sapiens), sequence (P19793 whole entry, looked up): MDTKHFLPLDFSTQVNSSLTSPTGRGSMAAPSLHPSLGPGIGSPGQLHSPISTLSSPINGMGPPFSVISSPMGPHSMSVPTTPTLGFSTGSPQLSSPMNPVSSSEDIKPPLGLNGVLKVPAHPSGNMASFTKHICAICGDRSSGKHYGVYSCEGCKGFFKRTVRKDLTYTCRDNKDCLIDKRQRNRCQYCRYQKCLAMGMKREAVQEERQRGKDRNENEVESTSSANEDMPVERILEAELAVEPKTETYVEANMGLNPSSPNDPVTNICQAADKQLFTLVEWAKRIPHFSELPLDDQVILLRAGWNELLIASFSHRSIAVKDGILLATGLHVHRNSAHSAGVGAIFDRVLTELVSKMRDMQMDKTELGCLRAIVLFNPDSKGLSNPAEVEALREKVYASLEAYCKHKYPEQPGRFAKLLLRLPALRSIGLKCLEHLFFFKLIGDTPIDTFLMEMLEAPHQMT
Nuclear receptor ROR-gamma (Homo sapiens), sequence (P51449 whole entry, looked up): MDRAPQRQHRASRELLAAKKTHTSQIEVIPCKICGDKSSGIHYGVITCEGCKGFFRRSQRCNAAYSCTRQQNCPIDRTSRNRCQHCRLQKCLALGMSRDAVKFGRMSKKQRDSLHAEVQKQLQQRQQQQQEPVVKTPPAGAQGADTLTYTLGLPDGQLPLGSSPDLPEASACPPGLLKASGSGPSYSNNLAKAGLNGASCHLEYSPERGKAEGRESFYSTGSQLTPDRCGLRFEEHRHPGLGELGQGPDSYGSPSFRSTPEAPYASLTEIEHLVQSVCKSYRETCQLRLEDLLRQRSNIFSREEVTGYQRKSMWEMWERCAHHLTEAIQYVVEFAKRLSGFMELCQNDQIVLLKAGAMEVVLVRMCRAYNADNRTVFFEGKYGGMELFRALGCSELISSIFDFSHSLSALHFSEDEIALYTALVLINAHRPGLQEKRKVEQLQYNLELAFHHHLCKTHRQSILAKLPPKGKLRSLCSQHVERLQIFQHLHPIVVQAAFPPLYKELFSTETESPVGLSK

C[N+](C)(C)Cc1ccccc1
inactive: Potency [1] > 92 µM | outcome [2] | caspase-3 activation [3] -0.692% | outcome [4] | Potency [5] | Potency [6] | Potency [7] | outcome [8] | Potency [9] | Potency [10] | Potency [11]

OCC(Br)CBr (stereo unspecified)
inactive: Potency [1] > 92 µM | outcome [2] | Potency [12] | outcome [8] | Potency [9] | Potency [10] | Potency [11] | activation [13] -1.14%

Brc1ccc(Oc2cc(Br)c(Br)cc2Br)c(Br)c1
inactive: Potency [1] > 92 µM | outcome [2] | outcome [14] | outcome [4] | Potency [12] | activation [15] -4.19%

CCOP(=S)(OCC)Oc1ccc([N+](=O)[O-])cc1
inactive: Potency [1] > 92 µM | outcome [14] | caspase-3 activation [3] -4.19% and -4.51% | outcome [4] | Potency [12] | Potency [5] | Potency [6] | outcome [8] | Potency [9] | Potency [10] | Potency [11] | activation [15] -1.79% and -1.31% and 2.7% | activation [13] 8.97%

Clc1ccc2ccccc2c1
inactive: Potency [1] > 92 µM | outcome [14] | outcome [4] | Potency [16] | Potency [12] | Potency [5] | Potency [17] | outcome [8] | Potency [9] | Potency [11] | Potency [18] | activation [13] 0.057%

Cc1ccc([N+](=O)[O-])cc1C
inactive: outcome [14] | Potency [19] | Potency [12] | Potency [6] | outcome [8] | Potency [9] | Potency [11] | activation [13] -0.487% and 1.08% | Potency [20]

CCCSC(=O)Cl
inactive: outcome [14] | Potency [19] | outcome [4] | Potency [16] | Potency [5] | Potency [17] | Potency [7] | outcome [8] | Potency [10] | Potency [11] | activation [15] -3.85% | Potency [18]
